# Bioassay records as filed in PubChem BioAssay.
# An excerpt weighted towards active compounds, which were near 19% of everything screened.
# TDP1 block: blocks human tyrosyl-DNA phosphodiesterase 1; Q9NUW8; recombinant TDP1, AlphaScreen DNA substrate cleavage; Potency, µM (series often up to 130 µM), inactives show at the top dose activity change, negative = inhibition, usual class: inhibitors; 350,000 compounds, 0.28% hits; AID 485290; further: nearly all actives have a fitted effect of over 40% in size
#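 Tdp1 1 nM final; 15 min RT w/ cpd; substrate 15 nM, 5 min; beads 10 ug/ml, 10 min; AlphaScreen read. Neg ctrl: no enzyme.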
# DT40 TDP1 CPT: DT40-hTDP1 cell growth loss with CPT. chicken DT40 Tdp1-/-;hTDP1 cells + 20 nM CPT, ATP luminescence, 48 h. Potency, µM (top dose mostly 46.2 µM), inactives show at the top dose activity change, negative = growth inhibition, hits mostly inhibitors. 420,000 compounds, 12% hits; further: nearly all actives have a fitted effect of over 55% in size
#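 Chicken DT40 Tdp1-/- cells stably complemented with human TDP1 were seeded at 400 cells/well in medium containing 20 nM camptothecin, exposed to pin-transferred compounds, and grown at 37 °C for at least 48 hr. Viability was read as ATP luminescence.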
# VP16 counter: Gal4-VP16 reporter inhibition counter-screen; Drosophila S2 Gal4-VP16 UAS-luciferase, luminescence, 20 h; Potency, µM (titrated, usually from 53.6 µM), for the others: at the highest dose activity, negative = inhibition, actives largely listed as inhibitors; 310,000 compounds, 3.5% hits; AID 2546;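 further: Gal4-VP16 expression switched on by copper sulfate through the metallothionein promoter; nearly all actives have a fitted effect of over 50% in size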
# TDP1 cell noCPT: qHTS for Inhibitors of human tyrosyl-DNA phosphodiesterase 1 (TDP1): qHTS in cells in absence of CPT. DT40 Tdp1-/- hTDP1 cells, no CPT, ATP luminescence, 48 h. Potency, µM (titrated, usually from 46.2 µM), for inactives: at the highest dose activity change, negative = growth inhibition, most hits filed as inhibitors. 420,000 compounds, 15% hits. AID 686978, 2013; further: nearly all actives have a fitted effect of over 55% in size
#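 Camptothecin absent (DMSO only). Human TDP1-complemented DT40 knockout cells, 400 cells/well, 37 °C for minimum 48 hr; ATP measured via CellTiter-Glo, 30 min dark incubation, luminescence.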
# RORgamma inh: ROR gamma (mouse) transcription inhibition; P51450; Drosophila S2 Gal4-RORgamma UAS-luciferase reporter, 20 h; Potency, µM (highest dose often 53.6 µM), without a hit: at the highest dose activity change, negative = inhibition, usual class: inhibitors; 310,000 compounds, 5.4% hits; AID 2551; further: nearly all actives have a fitted effect of over 60% in size
# Target sequence (P51450 whole entry, looked up, the tested form may be a part): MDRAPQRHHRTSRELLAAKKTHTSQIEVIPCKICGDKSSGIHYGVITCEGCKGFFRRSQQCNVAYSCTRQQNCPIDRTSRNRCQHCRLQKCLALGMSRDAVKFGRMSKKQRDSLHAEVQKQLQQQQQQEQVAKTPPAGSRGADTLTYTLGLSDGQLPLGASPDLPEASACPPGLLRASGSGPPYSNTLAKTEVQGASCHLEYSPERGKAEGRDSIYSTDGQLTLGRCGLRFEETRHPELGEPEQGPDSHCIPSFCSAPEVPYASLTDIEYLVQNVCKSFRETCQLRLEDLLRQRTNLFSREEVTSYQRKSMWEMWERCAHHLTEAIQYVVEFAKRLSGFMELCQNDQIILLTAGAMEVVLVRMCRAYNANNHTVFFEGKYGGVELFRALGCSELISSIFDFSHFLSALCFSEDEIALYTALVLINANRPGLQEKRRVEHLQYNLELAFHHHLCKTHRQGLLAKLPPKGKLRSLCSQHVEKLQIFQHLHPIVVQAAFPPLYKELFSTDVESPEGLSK
#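 Luminescence from a UAS-regulated Photinus luciferase reporter in stably transfected Drosophila Schneider cells is measured; decreased signal marks ROR gamma inhibition. Fusion expression is induced by 700 uM copper sulfate for 20 hr.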
# * = called active by the depositor; ? = inconclusive; . = not tested or not shown; [ ] = dose if it differs, or a comment. The call rests on the fitted dose curve; in most records, active means well fitted curve in the direction sought with a large enough effect; inconclusive means small, poorly fitted or top-dose-only effect, or another doubt; inactive means no such curve, though single readings can be large; an effect the other way counts as inactive or inconclusive. On the % scale 0 is the no-effect control and ±100 the full control effect; potency means the concentration at half of the fitted maximal effect.
SMILES,TDP1 block,DT40 TDP1 CPT,VP16 counter,TDP1 cell noCPT,RORgamma inh
CCCNC(=O)c1ccc(-c2nc3ccccc3s2)s1,-3%,?,?,10µM*,11µM*
COC(=O)CSc1[nH]c2ccc(F)cc2c1[N+](=O)[O-],5%,21µM*,3%,?,-33%
CC[C@@H](C(=O)[C@@H](C)[C@@H](O)[C@H](C)CCc1ccc(C)c(O)c1C(=O)O)C1O[C@](CC)(C2CC[C@](O)(CC)[C@H](C)O2)C[C@@H]1C (stereo not given in full),10%,.,?,.,?
O=C(NNC(=O)c1ccco1)c1ccco1,.,4%,.,-8%,.
COCc1c(Br)c(C)[nH]c(=O)c1C#N,2%[56.1 µM],1%,-1%,-13%,1%
CCc1ccc(CNC(=O)CSc2cc(=O)n(CC)c3ccccc23)cc1,-1%,21µM*,.,8.2µM*,.
COc1ccc(NC(=O)c2oc3ccccc3c2NC(=O)COc2ccccc2OC)c(OC)c1,2%,-14%,-2%,-23%,1%
CC(C)c1nnc(NC(=O)c2nc(S(=O)(=O)Cc3ccc(F)cc3)ncc2Cl)s1,5%,4.6µM*,?,4.1µM*,11µM*
COC(=O)c1scc(-c2ccc(C)cc2)c1S(=O)(=O)Nc1cc(OC)c(OC)c(OC)c1,6%,21µM*,.,?,.
Cc1[nH]c2c(C)cccc2c1CCNC(=O)c1ccc2c(c1[N+](=O)[O-])C(=O)c1ccccc1C2=O,2%,16µM*,?,8.2µM*,6.3µM*
COc1ccc(CNC(=O)C2(C)Cc3c(-c4cccc(NC(C)=O)c4)ccnc3O2)cc1OC (stereo not given),.,?,.,18µM*,.
Cc1ccc(CNC(=O)c2ccc(CS(=O)Cc3ccccc3Cl)o2)cc1 (stereo not given),3%,?,2%,-25%,46%
COc1ccc2c(CNCc3cccs3)c(C(=O)O)n(Cc3ccccc3F)c2c1,8%,?,.,-28%,.
C=CCn1c(-c2csc(-c3ccc(Cl)cc3)n2)n[nH]c1=S,2%,-9%,1.8µM*,-7%,?
CCOc1ccc2nc(N3CCC(C(=O)Nc4ccccc4CC)CC3)sc2c1,3%,?,.,23µM*,.
COc1ccc(/C(C)=N/NC2=NCCN2)cc1Cl,.,-12%,13%,-19%,9%
CC(=O)Nc1ccc(NC(=O)C(C)O/N=C/c2cccc([N+](=O)[O-])c2)cc1 (stereo not given),1%,-26%,5%,?,15%
COc1ccc(CC(=O)Nc2cccc(-c3nnc(-c4ccc(C)cc4)o3)c2)cc1OC,1%,6.5µM*,?,5.2µM*,?
Cc1ccc(-c2onc3ccc(C(=O)/C=C/N(C)C)cc23)cc1,.,?,10%,?,15%
CN(C)c1ccc(C(C(=O)NCC2CCCO2)N(C(=O)c2snc(C(N)=O)c2N)c2ccccc2)cc1 (stereo not given),.,?,-5%,?,-2%
CCCC(=O)O,.,7%,-1%,-12%,0%
COc1ccc(N2CC(C(=O)N[C@@H](C)C(=O)N[C@H](CO)c3ccccc3)CC2=O)cc1 (stereo not given in full),.,-2%,14%,-16%,-9%
Clc1ccc(CN2CCC(c3nc4ccc(Cl)cc4[nH]3)CC2)cc1,2%,16µM*,-6%,12µM*,-2%
CCCCNC(=O)C1(C)CCN1Cc1cc(C)ccc1C (stereo not given),.,23µM*,.,?,.
O=C(CSc1nnc(SCc2ccccc2)s1)NNC(=S)Nc1ccccc1,-3%,-7%,13µM*,?,14µM*
CCc1nnc(NC(=O)Nc2ccc(Cl)cc2)s1,-10%,-21%,6%,?,14%
CCCCNC(=O)C1(C)CCN1C(=O)c1ccc(F)c(C)c1 (stereo not given),.,-28%,.,?,.
O=C(COC(=O)c1ccc(O)cc1)NCCC1=CCCCC1,0%,-24%,7%,-3%,-14%
O=C(c1ccccc1F)N1CCN(c2ccc([N+](=O)[O-])c3cccnc23)CC1,6%,-25%,21%,?,5%
